Six1-Eya2 blk – Six1/Eya2 interaction inhibition | Q15475+O00167 | AlphaScreen GST-Six1/His-Eya2 binding, biochemical; stronger effect = lower value | activity change, % (test concentration not listed) | 0.56% of 360,000 active; in the data active = activity change below about -65%; inconclusive = mostly about -30% to -63%
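GST-Six1 + His-Eya2 (5X stock: 250/500 nM); Tris pH 8.0, 300 mM NaCl, 0.05% BSA, 0.02% Tween 20; GSH donor/Ni acceptor beads; 1 h 37 °C dark; AlphaScreen readout.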
JMJD2A Tudor – inhibitors of human JMJD2A Tudor domain; AlphaScreen JMJD2A-Tudor / H3K4me3 peptide binding; 4.4% of 390,000 active; O75164; Potency, µM (titrated, usually from 114 µM), hits mostly inhibitors; also: nearly all actives have a fitted effect of over 50% in size
G9a block – inhibitors of human histone lysine methyltransferase G9a; Q96KQ7; G9a H3K9 monomethylation, AlphaScreen, 2 h; Potency, µM (doses to about 102 µM), actives largely listed as inhibitors; 8.8% of 350,000 active; also: nearly all actives have a fitted effect of over 75% in size
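Quantitative HTS format: methyltransferase activity on a biotin-tagged H3K9 peptide is measured by AlphaScreen, using a rabbit anti-monomethyl-H3K9 antibody with streptavidin donor and anti-IgG acceptor beads. Final levels are 20 nM enzyme, 500 nM peptide, 20 uM SAM; 2 h RT.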
HP1b chromo inh – inhibitors of HP1-beta chromodomain binding to methylated histone tails | P83916 | AlphaScreen HP1-beta / biotin-H3K9me3 peptide binding | Potency, µM (highest dose often 114 µM), usual class: inhibitors | 0.56% of 390,000 active; also: nearly all actives have a fitted effect of over 70% in size
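HP1-beta protein (50 nM final) preincubated 30 min at room temperature with biotinylated H3(1-18)K9me3 peptide (50 nM) in PBS pH 7.4, 0.01% Tween-20, then compound added for 30 min. AlphaScreen streptavidin donor/nickel chelate acceptor beads (10 ug/mL final), 30 min dark, luminescence read.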
BAZ2B inh – blocks human BAZ2B. Q9UIF8. 4.4% of 360,000 active. AID 504333. Potency, µM (titrated, usually from 114 µM), usual class: inhibitors. AlphaScreen BAZ2B-H3K14Ac peptide displacement; also: nearly all actives have a fitted effect of over 60% in size
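AlphaScreen luminescence quantifies BAZ2B engagement of H3K14Ac peptide; the protein and biotinylated peptide are both at 50 nM final, buffer PBS pH 7.4 with 0.01% Tween-20, all steps at room temperature.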
CtBP-E1A inh – inhibitors of CtBP/E1A interaction | activity change, % (test concentration not listed) | 0.49% of 340,000 active | AlphaScreen GST-E1A/His-CtBP binding, 1536-well; stronger effect = lower value; in the data active = activity change below about -65%; inconclusive = mostly about -30% to -63%
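Homogeneous bead-based format: GST-tagged E1A captured on glutathione donor beads, His-tagged CtBP on nickel acceptor beads; compounds precede bead addition by 2 h at 37 °C.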
A number is an active result; 0 = inactive; ? = inconclusive; - = not tested or not shown; [ ] = remark or other dose. Most compounds without a hit are left out; they make up all but 10% or so of the library. Unless noted, calls follow the shape of the dose curve; as a rule, active = well fitted inhibition curve with a large enough effect; inconclusive = small, poorly fitted or top-dose-only effect; inactive = no such curve, though single readings can be large or run the other way.

SMILES	Six1-Eya2 blk	JMJD2A Tudor	G9a block	HP1b chromo inh	BAZ2B inh	CtBP-E1A inh
CCN(CC)c1ccc(N)cc1S(=O)(=O)Nc1ccccc1OC	0	?	2.5µM	11µM	?	0
COc1ccc(OC)c(-c2cc(C3CCN(c4cc(Cl)nc(N)n4)CC3)[nH]n2)c1	0	?	?	0	?	0
O=C(NC1CCCCCC1)C(=S)NC1CCCCC1	0	0	35µM	0	0	0
O=C(O)c1cccnc1SC1CC(=O)N(c2ccc(OC(F)F)cc2)C1=O (stereo not given)	0	0	45µM	0	0	0
COc1ccc(C(C)=NNc2ccc([N+](=O)[O-])cc2S(=O)(=O)Nc2ccccc2C(=O)O)c(OC)c1	0	?	-	0	-	0
O=C(NNC1CC(=O)N(c2ccc(F)cc2)C1=O)c1cccnc1 (stereo not given)	0	0	13µM	0	0	0
COc1ccccc1C(CNC(=O)c1cc(C)nc2ccccc12)N(C)C (stereo not given)	0	0	0	0	0	0
CN(C)c1ncc2nc(-c3cc(F)cc(F)c3)c(=O)n(C)c2n1	-	-	0[0.501 µM]	-	-	-
CC1(C(=O)Nc2cccc(C#N)c2)CCN1C(=O)C/C=C/c1ccccc1 (stereo not given)	0	-	-	-	-	0
COc1ccc(-n2c3c(cc(-c4nc(-c5ccc(Cl)cc5)cs4)c2=O)C(=O)CC(C)(C)C3)cc1	-	0	4.5µM	0	?	-
CC(C)(C)c1ccc(NC(=O)COC(=O)c2ccc(NS(=O)(=O)c3ccc(F)c(F)c3)cc2)cc1	0	0	?	0	0	0
CN(C)c1ccc(N=Nc2nccs2)cc1	-83	-	-	-	-	?
Cc1sc2nc(C3CC3)nc(N3CCN(S(=O)(=O)c4ccc(F)cc4)CC3)c2c1C	0	0	0	0	0	0
CCc1nc(SCC(=O)c2ccc3c(c2)OCCO3)c2ccccc2n1	0	0	8.9µM	0	0	0
O=C(Nc1ccccc1C(F)(F)F)NC1(C(=O)N2CCOCC2)CCCCC1	0	8.91µM	-	0	-	0
O=C1NN(c2ccc(Br)cc2)C(=O)/C1=C\c1ccc(O)cc1O	0	?	-	?	?	0
CC1CC(C)CN(CC(=O)N2CCOCC2)C1 (stereo not given)	0	25.1µM	8.91µM	0	50.1µM	-
NC(Cc1cc(I)c(Oc2cc(I)c(O)c(I)c2)c(I)c1)C(=O)O (stereo not given)	-	-	0[2.33 µM]	-	-	-
O=C(CNCC1CCCO1)Nc1ccc(N2CCCCCC2)cc1 (stereo not given)	0	3.2µM	?	14µM	35µM	0
COc1cc(CN2CCN(C(=O)c3ccc(-c4ccccc4)cc3)CC2)cc(OC)c1OC	0	7.94µM	-	?	0	0
COc1cc(-c2nnc(SCC(=O)NC3CCCC3)n2C)cc(OC)c1O	0	0	79µM	0	0	0
CCc1ccc(-c2nc(CSCC(=O)N3CCN(c4ccccn4)CC3)c(C)o2)cc1	0	?	0	0	50µM	0
N=C1N(/N=C/c2ccccc2)C(=Nc2ccccc2)C(=S)N1c1ccccc1	0	0	10µM	0	?	0
O=C(CSc1nn(-c2ccccc2)c(=S)s1)NC(=O)NCc1ccco1	0	0	14µM	0	?	0
N#Cc1c(Cc2cccc3ccccc23)nn(CCO)c1N	-	0	-	0	-	-
SMILES	Six1-Eya2 blk	JMJD2A Tudor	G9a block	HP1b chromo inh	BAZ2B inh	CtBP-E1A inh
CCOC(=O)C1=C(C)N=c2s/c(=C\c3ccncc3)c(=O)n2C1c1ccc2c(c1)OCO2 (stereo not given)	0	?	0[12.7 µM]	0	?	0
CSc1ccc(CN(C)C(=O)C23CC4CC(CC(Cl)(C4)C2)C3)cc1	0	0	0	0	0	0
O=C1CS/C(=N/N=C\c2ccn[nH]2)N1	0	0	-	0	50µM	0
CCCNC(=O)N1CCN(Cc2ccco2)CC1	0	0	0	0	0	0
O=C(N/N=C/c1ccccn1)c1cc(-c2ccccc2Cl)n[nH]1	?	0	0	0	56µM	?
COc1cccc(C(=O)NCC(c2ccc(N(C)C)cc2)N2CCc3ccccc32)c1OC (stereo not given)	-	10µM	0[12.7 µM]	?	14µM	-
COc1ccc(NC(=O)c2c(-c3ccc(C)cc3)nnc3ccccc23)c(OC)c1	-	0	0	0	?	-
C/C=C/c1ccc(OCC(=O)Nc2cc(OC)c(OC)c(OC)c2)c(OC)c1	0	?	0	0	-	0
CCOC(=O)C1=C(c2ccccc2)N=c2s/c(=C\c3cc(OC)c(OC)c(OC)c3)c(=O)n2C1c1cccs1 (stereo not given)	0	0	?	0	?	0
Cc1cc(OCC(=O)Nc2ncn[nH]2)ccc1Cl	0	?	0[2.33 µM]	0	45µM	-
COc1ccc(OCCC(=O)OCC(=O)Nc2ccc(S(=O)(=O)N3CCOCC3)cc2)cc1	0	0	0	0	0	0
O=C1C2C3C=CC(CC3)C2C(=O)N1/N=C/c1ccccc1O (stereo not given)	0	0	0	0	0	0
CCN1CCN(c2cc(C)c3cc(NC(=S)N4CCOCC4)ccc3n2)CC1	0	0	40µM	0	0	-
CCc1ccc(-n2nnc(-c3nc(-c4ccc(C)cc4)no3)c2N)cc1	-	0	0	0	0	-
COc1cccc(NC(=O)CSc2nnc(-c3cccs3)n2C)c1	0	0	0	0	0	0
O=C(O)COc1ccccc1/C=N/NC(=O)CSc1nc2ccccc2c(=O)n1-c1ccc(Cl)cc1	0	?	?	0	56µM	0
CC(=O)NCCOc1cccc2ccccc12	0	0	0[12.7 µM]	0	0	0
O=C(NC(=S)Nc1ccccn1)c1ccccc1	0	0	50.1µM	0	0	-
Cc1cc(C(=O)N/N=C/c2cc(Br)cc([N+](=O)[O-])c2O)c2ccccc2n1	-87	?	?	?	50µM	-94
Cc1c(C(=O)c2ccc(Cl)c([N+](=O)[O-])c2)c2ccccn2c1CCC#N	0	?	?	?	?	0
COCc1nnc(NC(=O)CCCOc2ccccc2)s1	0	0	0[12.7 µM]	0	0	0
COc1cccc(-n2c(=O)[nH]cc(C(=O)Nc3ccc(NC(C)=O)cc3)c2=O)c1	0	0	45µM	0	0	0
Cc1sc2ncnc(N3CCC(C(=O)NNC(=O)c4ccccc4Cl)CC3)c2c1C	?	0	0	0	0	0
O=C(COC(=O)[C@@H]1CC(O)CN1S(=O)(=O)c1ccc([N+](=O)[O-])cc1)NC12CC3CC(CC(C3)C1)C2 (stereo not given in full)	0	0	20µM	0	0	-

Screening results as filed in PubChem BioAssay.
